# Reference: PubChem BioAssay (NCI)
# This is part of a sample that, as a whole, favours compounds with a hit. Of some 83,000 tested, about 20% had one in any assay.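 96-well plates, one dose, 48 hours. Percent growth reported; active if below 10.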 Active and inactive are the calls of the source.
# Test system: HL-60(TB) leukemia
# Experiment: NCI-60 one-dose screen, 48 h (100 = growth as untreated, 0 = no growth, -100 = all killed)
# Settings: 10 µM unless noted
row,Structure (SMILES),growth
1,COC(=O)C(Cc1cnc[nH]1)N1CC(=O)N2[C@@H](c3ccccc3)SC[C@H]2C1=O (stereo partly specified),90.3% (inactive)
2,Fc1cc2[nH]ncc2c2c3c(c(-c4cn[nH]c4C(F)(F)F)nc12)C1CCC3C1 (stereo unspecified),1.63% (active)
3,CCN(CC)c1ccc(/C=C/C(=O)c2cccc(NS(C)(=O)=O)c2)cc1,9.82% (active)
4,Brc1ccc(Cn2nnnc2-c2ccn(-c3ccccc3)n2)cc1,69.1% (inactive)
5,F,28.1% [6.87 mM] (inactive)
6,CCOc1ccc2c(c1)c(C)cc(C)[n+]2CC,61.5% (inactive)
7,CCOC(=O)c1cn2ncnc(Oc3ccc(NC(=O)NC4CC4)c(F)c3)c2c1C,70.9% (inactive)
8,O=C(CCl)N1c2ccccc2Oc2ccc3ccccc3c21,-0.539% (active)
9,Cc1ccc(C)c2c1CCC2C(C)C (stereo unspecified),108% (inactive)
10,O=Nc1c(-c2c(O)[nH]c3cc(Br)ccc23)[nH]c2ccccc12,-51.3% (active)
11,COc1ccc(-c2n/c(=C\c3c(O)[nH]c4ccc(OC)cc34)cc3c2=Nc2ccccc2-3)cc1,81% (inactive)
12,CC(C)c1cc(C(=O)O)c(O)c(C(C)C)c1.CC(C)c1cc(C(=O)O)c(O)c(C(C)C)c1.[Mn],94.2% (inactive)
13,COc1cc2c(c(OC)c1OC)CCC(c1cccc(NC(=O)c3cccc(Br)c3)c1)O2 (stereo unspecified),97% (inactive)
14,C=C(C)C(=O)Nc1ccc(NC(C)C)cc1,129% (inactive)
15,CN1CCc2c(sc3nc4n(-c5ccc(Cl)cc5)c(=O)[nH]n4c(=O)c23)C1,89.3% (inactive)
16,O=S1(=O)N(Cc2ccccc2)[C@@H](Cc2ccccc2)[C@H](O)[C@H](O)[C@H](Cc2ccccc2)N1Cc1ccccc1,-4.17% (active)
